# Data as given in PubChem BioAssay (Tox21).
# Records with an inconclusive call do not appear. A call without a number means that no potency is given here. The source made the active and inactive calls. The call rests on the fitted dose curve; in most records, active means well fitted curve in the direction sought with a large enough effect in the repeat runs; inconclusive means weak or mixed curves; inactive means no such curve, though single readings can be large; an effect the other way counts as inactive or inconclusive.
# Columns and labels:
# [1] = qHTS RealTime-Glo MT Cell Viability Assay in HepG2 cells - 40 hour (AID 1224870); further: nearly all actives have a fitted effect of over 50% in size
# How it was run: (§1)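 HepG2 cells mixed with RealTime-Glo MT reagents (NanoLuc plus cell-permeant prosubstrate) were seeded at 600 cells/well, incubated 5 h at 37 C/5% CO2, then pinned with compounds in DMSO; nonlytic luminescence tracked viability during 40 h treatment.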
# [2] = A CellTox Green Cytotoxicity Assay to monitor cytotoxicity in HEK293 cells - 40 hour (AID 1224871); further: nearly all actives have a fitted effect of over 45% in size
# How it was run: (§2)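 Dead-cell fluorescence measured kinetically: asymmetric cyanine dye, HEK293, 600 cells/well, 5 h settle, 23 nL cpd/DMSO, 37 C, reads 0–40 h every 8 h.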
# [3] = qHTS RealTime-Glo MT Cell Viability Assay in HEK293 cells - 16 hour (AID 1224872); further: nearly all actives have a fitted effect of over 50% in size; further: potency means the concentration at half of the fitted maximal effect
# How it was run: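 Cells + reagent dispensed (600 cells/well, HEK293) → 5 h at 37 C/5% CO2 → 23 nL compound in DMSO pinned → 40 h at 37 C → luminescence read at 0, 8, 16, 24, 32, 40 h.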
# [4] = qHTS RealTime-Glo MT Cell Viability Assay in HepG2 cells - 8 hour (AID 1224873); further: nearly all actives have a fitted effect of over 55% in size
# How it was run: as §1
# [5] = qHTS RealTime-Glo MT Cell Viability Assay in HEK293 cells - 40 hour (AID 1224874); details: RealTime-Glo luminescence; max response: hits give low values; further: nearly all actives have a fitted effect of over 50% in size; further: potency means the concentration at half of the fitted maximal effect
# How it was run: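 600 HEK293 cells per well, dispensed already mixed with RealTime-Glo MT reagents. Compound dosing came 5 h later. The same wells were read for luminescence at 0, 8, 16, 24, 32 and 40 h of exposure at 37 C.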
# [6] = A CellTox Green Cytotoxicity Assay to monitor cytotoxicity in HepG2 cells - 16 hour (AID 1224876); further: nearly all actives have a fitted effect of over 45% in size
# How it was run: (§3)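 First, HepG2 cells (600/well) mixed with reagent were plated; second, after 5 h at 37 C they received compounds via pintool; third, fluorescence was measured at 0 h through 40 h at 8 h intervals.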
# [7] = qHTS RealTime-Glo MT Cell Viability Assay in HepG2 cells - 32 hour (AID 1224877); further: nearly all actives have a fitted effect of over 55% in size
# How it was run: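 Real-time, nonlytic viability: 600 HepG2 cells/well mixed with NanoLuc enzyme plus prosubstrate; 5 h settle, compound (DMSO) added by pintool; luminescence monitored over 40 h at 37 C.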
# [8] = A CellTox Green Cytotoxicity Assay to monitor cytotoxicity in HEK293 cells - 24 hour (AID 1224875); further: series mostly up to about 77 µM; nearly all actives have a fitted effect of over 45% in size
# How it was run: as §2
# [9] = A CellTox Green Cytotoxicity Assay to monitor cytotoxicity in HepG2 cells - 24 hour (AID 1224878); further: nearly all actives have a fitted effect of over 45% in size
# How it was run: as §3
# [10] = A CellTox Green Cytotoxicity Assay to monitor cytotoxicity in HepG2 cells - 40 hour (AID 1224879); further: nearly all actives have a fitted effect of over 40% in size
# How it was run: as §3
SMILES,Potency [1],Potency [2],Potency [3],outcome [4],max response [5],Potency [6],Potency [7],Potency [8],Potency [9],Potency [10],Potency [5]
CC(C)=CCC/C(C)=C/C(=O)O,inactive,inactive,inactive,inactive,0.0826% (inactive),inactive,inactive,–,–,–,–
O=C(O)/C=C/c1ccc(/C=C/C(=O)O)cc1,inactive,inactive,inactive,inactive,–,inactive,inactive,inactive,inactive,inactive,–
CC12CCC(CC1=O)C2(C)C (stereo unspecified),inactive,inactive,inactive,inactive,-2.19% (inactive),inactive,inactive,–,inactive,inactive,–
Cc1cc(C)cc(OCC2CNC(=O)O2)c1 (stereo unspecified),inactive,inactive,inactive,inactive,–,inactive,inactive,inactive,inactive,inactive,–
COC(=O)[C@H]1[C@H]2C[C@@H]3c4[nH]c5cc(OC)ccc5c4CCN3C[C@H]2C[C@@H](OC(=O)COc2ccc(OC)cc2)[C@@H]1OC,inactive,inactive,inactive,inactive,6.2% (inactive),–,inactive,–,inactive,inactive,–
CN(C)C(=O)Nc1ccccc1,inactive,inactive,inactive,inactive,1.06% (inactive),–,inactive,inactive,inactive,inactive,–
CCN1CCCC1CNC(=O)c1cc(S(N)(=O)=O)ccc1OC (stereo unspecified),inactive,inactive,inactive,inactive,–,inactive,inactive,inactive,inactive,–,–
CCCCNc1ccccc1,inactive,inactive,inactive,inactive,2.6% (inactive),–,inactive,inactive,inactive,inactive,–
NS(=O)(=O)c1cc2c(cc1C(F)(F)F)NC(Cc1ccccc1)NS2(=O)=O (stereo unspecified),inactive,inactive,inactive,inactive,-7.67% (inactive),–,inactive,inactive,inactive,inactive,–
C=CCOc1nc(OCC=C)nc(OCC=C)n1,inactive,inactive,inactive,inactive,11.1% (inactive),inactive,inactive,–,inactive,inactive,–
CC(C)c1cccc(O)c1,inactive,inactive,inactive,inactive,–,inactive,inactive,inactive,–,–,–
CCC(=O)/C=C/c1ccc(OC)cc1,inactive,inactive,inactive,inactive,-0.0895% (inactive),–,inactive,inactive,inactive,inactive,–
Cc1ccccc1C(=O)O,inactive,inactive,inactive,inactive,–,inactive,inactive,inactive,–,–,–
Oc1cc(O)c2c(c1)O[C@H](c1ccc(O)c(O)c1)[C@H](O)C2,inactive,inactive,inactive,inactive,0.448% (inactive),–,inactive,–,inactive,inactive,–
C=CCOCC(O)CS(=O)(=O)O (stereo unspecified),inactive,inactive,inactive,inactive,-7.7% (inactive),inactive,inactive,–,inactive,inactive,–
C[C@H](O)C(=O)Nc1c(I)c(C(=O)NC(CO)CO)c(I)c(C(=O)NC(CO)CO)c1I,inactive,inactive,inactive,inactive,4.24% (inactive),–,inactive,inactive,inactive,inactive,–
CCCCCCCCCCCCCCC,inactive,inactive,inactive,inactive,10.7% (inactive),inactive,inactive,–,inactive,inactive,–
CN1[C@@H]2CC[C@H]1CC(NC(=O)n1c(=O)[nH]c3ccccc31)C2 (stereo partly specified),inactive,inactive,inactive,inactive,-2.86% (inactive),–,inactive,inactive,inactive,inactive,–
CCC(=O)c1cccc(Cl)c1,inactive,inactive,inactive,inactive,–,inactive,inactive,inactive,inactive,–,–
Nc1nc(F)nc2c1ncn2[C@@H]1O[C@H](CO)[C@@H](O)[C@@H]1O,inactive,inactive,inactive,inactive,-1.6% (inactive),inactive,inactive,–,inactive,inactive,–
C=CC(=O)N1CCOCC1,inactive,inactive,inactive,inactive,–,inactive,inactive,inactive,inactive,–,–
CCOC(=O)Cn1c(=O)sc2cccc(Cl)c21,inactive,inactive,inactive,–,-10.9% (inactive),inactive,inactive,inactive,inactive,inactive,–
O=[N+]([O-])c1ccc(CCO)cc1,inactive,inactive,inactive,–,-7.45% (inactive),inactive,inactive,inactive,inactive,inactive,–
COC(=O)c1ccc(C(=O)OC)c(C(=O)OC)c1,inactive,inactive,inactive,inactive,–,inactive,inactive,–,–,–,–
CCC(=O)Nc1cccc(N)c1,inactive,inactive,inactive,inactive,–,inactive,inactive,inactive,inactive,inactive,–
CSc1nc(NC2CC2)nc(NC(C)(C)C)n1,inactive,inactive,24.5 µM (active),–,–,inactive,inactive,inactive,inactive,–,24.5 µM (active)
COc1ccc(N=[N+]([O-])c2ccc(OC)cc2)cc1,inactive,inactive,inactive,inactive,–,inactive,inactive,–,inactive,inactive,–
CCO[Si](CCCN=C=O)(OCC)OCC,inactive,inactive,inactive,–,0.0382% (inactive),inactive,inactive,inactive,inactive,inactive,–
